# SKBR3 24h inh = SK-BR-3 proliferation inhibitors; SK-BR-3 viability, CellTiter-Glo ATP luminescence, 24 h; active compounds read low; viability, % at 10 µM; actives 0.47% (n = 41,000);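 active = viability at or below the median of all test compounds minus 3 SD, in both replicates if run twice, cut at about 45% in these data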;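 note: 100% = median untreated cell wells and 0% = median positive control drug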
# MKP-1 inh = inhibitors of human MKP-1 phosphatase; actives 0.15% (n = 65,000); recombinant MKP-1, OMFP hydrolysis fluorescence; P28562; AID 374; inhibition, %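 (compounds tested at a single concentration somewhere between 10 and 100 µM)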;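 active = inhibition above about 50%, limit read from the data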;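 note: 0% = DMSO max control wells and 100% = wells with enzyme stopped by NaOH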
# Cdc25B block = inhibitors of human Cdc25B phosphatase; actives 0.1% (n = 65,000); AID 368; inhibition, %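 (compounds tested at 10 µM final in the well)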; P30305; recombinant Cdc25B, OMFP fluorescence Ex485/Em525; in the data active = inhibition above about 50%
# WNV protease inh = inhibitors of West Nile virus NS2B-NS3 protease; P06935; WNV NS2B-NS3 protease, fluorogenic substrate Ex360/Em465; active compounds read low; z-score (concentration not given with the values); actives 0.18% (n = 65,000); in the data active = z-score below about -3
# Target sequence (P06935 1371-1501 limits assumed): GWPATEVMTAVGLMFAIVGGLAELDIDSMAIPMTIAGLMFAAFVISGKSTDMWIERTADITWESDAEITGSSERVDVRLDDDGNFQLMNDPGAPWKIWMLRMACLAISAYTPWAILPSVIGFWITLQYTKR
# Target sequence (P06935 1502-1679 limits assumed): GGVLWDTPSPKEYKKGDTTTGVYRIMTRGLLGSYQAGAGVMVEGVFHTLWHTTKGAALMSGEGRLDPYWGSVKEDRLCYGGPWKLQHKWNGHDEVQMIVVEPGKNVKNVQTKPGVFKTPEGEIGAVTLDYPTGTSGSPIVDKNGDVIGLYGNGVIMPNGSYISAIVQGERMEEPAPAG
# ROCK2 blocker = inhibitors of human Rho kinase 2 | purified ROCK2, Kinase-Glo ATP depletion luminescence | inhibition, % at 6 µM | actives 0.35% (n = 60,000) | AID 604;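 active = inhibition above the screen-wide mean inhibition plus 3 SD, cut at about 18% in these data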;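 note: plate controls were DMSO wells for no effect and Y-27632 control wells after no-enzyme background subtraction for full effect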
# PKA kinase inh = inhibitors of human protein kinase A | P17612 | PKA Kemptide phosphorylation, Kinase-Glo ATP luminescence | inhibition, % at 6 µM | actives 0.1% (n = 65,000);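 active = inhibition above the screen-wide mean inhibition plus 3 SD, cut at about 21% in these data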
# Redox cycler = counter-screen for MKP-1 and MKP-3 probes: redox cycling H2O2 generation | shares compounds with MKP-1 inh | DTT, phenol red/HRP | EC50, µM | 60 tested, under 10 active | AID 672; call rule not given here
# Numbers without * were called inactive; x = no result shown. This is a sample that favours compounds with a hit; in the whole collection about 0.95% have one here.
SMILES,SKBR3 24h inh,MKP-1 inh,Cdc25B block,WNV protease inh,ROCK2 blocker,PKA kinase inh,Redox cycler
Nc1nc2c(s1)CCc1c-2cnn1-c1ccccc1,86,52*,19,-0.16,6,6,>50
COc1ccc(Cn2c(C)nc3c(c2=O)c2nc4ccccc4nc2n3Cc2ccco2)cc1,84,40,7,-1.1,3,11,>50
COc1cc(NC(=O)c2ccco2)c(OC)cc1NC(=O)CSc1ncc(-c2ccc(F)cc2)[nH]1,77,-31,-29,-0.43,6,1,x
Cc1cc(C)n2c(SCC(=O)N3CCN(S(=O)(=O)c4ccc(Cl)cc4)CC3)nnc2n1,x,56*,-1,-1.7,5,2,>50
CCOC(=O)c1ccc2c(c1)C1C=CCC1C(C(=O)O)N2 (centres undefined),x,57*,27,-0.52,8,10,>50
Cc1cccc(NC(=O)c2cc(NC(=O)C3CCCCC3C(=O)O)ccc2N2CCCCC2)c1 (centres undefined),93,65*,10,0.92,10,13,>50
O=C(OCc1cccs1)c1ccccc1NS(=O)(=O)c1ccc2c(c1)OCCO2,79,-2,-9,-0.56,1,-4,x
CNC(=O)N(C1=NCC(C)(C)S1)c1ccc(F)c(Cl)c1,x,10,-13,1.5,-1,-10,x
CC(=O)[C@@H]1[C@@H]2C(=O)N(c3ccc(F)c(Cl)c3)C(=O)[C@@H]2C2c3ccccc3C=CN21 (some centres undefined),86,20,14,0.15,-7,-2,>50
CCCSc1nnc(NC(=O)c2sc3nc(-c4cccs4)ccc3c2N)s1,64,53*,20,-0.29,-4,-6,>50
